Measured values as given in PubChem BioAssay (NCATS).
Several values for one entry are separate records, joined by “and”; a condition that tells them apart may be missing. Identical values can stand only once. Inconclusive results are not listed. Activity calls are given as the source filed them. Unless noted, how the calls were made is not given here.

Legend:
[1] = qHTS profiling for inhibitors of Plasmodium falciparum (DD2) proliferation (AID 743323); details: lower = more inhibition; at 28.7 µM (top of the series)
Outline: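 Parasite DNA quantified by SYBR Green fluorescence (ex 485, em 535 nm) after saponin/Triton lysis and overnight dark incubation. Cultures: 0.3% parasitemia, 2.5% hematocrit, 72 h, 37 C; data scaled between DMSO and 0.29 uM artemisinin.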

[2] = qHTS profiling for inhibitors of Plasmodium falciparum (HB3) proliferation (AID 743324; active means well fitted curve in the direction sought with a large enough effect; an effect the other way counts as inactive or inconclusive;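 further: 100% = DMSO vehicle wells and 0% = artemisinin-treated control wells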); details: Plasmodium falciparum HB3 blood-stage proliferation; at 28.7 µM (top of the series)
Outline: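 SYBR Green fluorescence (485 ex/535 em) of lysed cultures, incubated overnight at room temperature in the dark, quantifies parasite DNA. Infected erythrocytes at 0.3% parasitemia and 2.5% hematocrit were exposed 72 h; values normalized to DMSO and 0.29 uM artemisinin controls.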

[3] = qHTS profiling of the MIPE4 collection as inhibitors of Plasmodium falciparum (3D7) proliferation (AID 743344);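 further: scaled between DMSO vehicle wells and 0.29 µM artemisinin as full inhibition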; details: P. falciparum 3D7 in erythrocytes, SYBR Green DNA fluorescence, 72 h; at 28.5 µM (top of the series) unless noted
Outline: (§1)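 Parasite DNA was quantified by SYBR Green I fluorescence (ex 485, em 535 nm) after overnight lysis in saponin/Triton buffer at room temperature. Cultures at 0.3% parasitemia and 2.5% hematocrit were first exposed to compound for 72 h at 37 C; signals were normalised to artemisinin (0.29 uM) and vehicle wells.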

[4] = qHTS profiling of the MIPE4 collection as inhibitors of Plasmodium falciparum (DD2) proliferation (AID 743345); details: P. falciparum Dd2 in erythrocytes, SYBR Green DNA, 72 h; at 28.5 µM (top of the series) unless noted
Outline: as §1

[5] = qHTS profiling of the MIPE4 collection as inhibitors of Plasmodium falciparum (DD2) proliferation (Rep 2) (AID 743346); details: P. falciparum Dd2 in erythrocytes, SYBR Green DNA, 72 h; at 28.5 µM (top of the series) unless noted
Outline: as §1

[6] = qHTS profiling of the MIPE4 collection as inhibitors of Plasmodium falciparum (HB3) proliferation (AID 743347);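 further: plate controls were DMSO vehicle wells for no effect and artemisinin wells for full effect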; details: P. falciparum HB3 in erythrocytes, SYBR Green DNA, 72 h; at 28.5 µM (top of the series) unless noted
Outline: as §1

[7] = High-throughput drug toxicity screening in the BPDCN cell line Cal-1 (AID 1224825); details: Cal-1 BPDCN cell viability, qHTS; at 45.8 µM (top of the series) unless noted
Outline: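 CellTiter-Glo luminescence after 48 h compound exposure; percent activity scaled with DMSO as 100% and bortezomib (9.2 uM final) as 0%. Cal-1 cells seeded at 500/well in RPMI, 10% FBS, no phenol red.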

[8] = qHTS assay for measurement of the activity of small molecule inhibitors on Zika virus induced Caspase-3 activity in human iPSC derived neural progenitor cells (hNPCs) (AID 1224857; active means well fitted curve in the direction sought with a large enough effect; an effect the other way counts as inactive or inconclusive; further: nearly all actives have a fitted effect of over 65% in size; further: potency means the concentration at half of the fitted maximal effect)
Outline: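 Caspase-3/7 induction by a 6-hour ZIKV infection was quantified with a luminescent Caspase-Glo 3/7 reagent incubated 30 minutes at room temperature. Compounds were preincubated with hNPCs for 1 hour; inhibition was calculated against uninfected and infected control wells.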

[9] = qHTS Assay for Identifying Gametocytocidal Compounds (AID 743244; active means well fitted curve in the direction sought with a large enough effect; an effect the other way counts as inactive or inconclusive; further: potency means the concentration at half of the fitted maximal effect;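 on max response: on the % scale 0 is the no-effect control and ±100 the full control effect; actives lower the fluorescent signal which means gametocytes are killed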); details: P. falciparum 3D7 stage III-V gametocytes, alamarBlue, 72 h; max response: stronger effect = lower value
Outline: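 Late gametocytes (III–V), P. falciparum 3D7; 72 h drug, then 24 h alamarBlue; resazurin reduction read by fluorescence.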

[10] = qHTS profiling for inhibitors of Plasmodium falciparum (3D7) proliferation (AID 743322);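 further: infected erythrocytes exposed to compound for 72 h before lysis; 100% = DMSO vehicle wells and 0% = 0.29 µM artemisinin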; details: P. falciparum 3D7 proliferation; at 28.7 µM (top of the series)
Outline: as §1

Row | Structure (SMILES) | activity, percent of control [1] | remaining proliferation (% of control), lower = more inhibition [2] | parasite growth, % of DMSO control [3] | parasite growth remaining, % of DMSO control (lower = more inhibition) [4] | parasite growth, % of control (lower = inhibition) [5] | growth, % of control [6] | viability (% of control) [7] | Potency [8] | max response [9] | Potency [9] | remaining parasite growth % (stronger effect = lower value) [10]
1 | O=C(Nc1cc(C(F)(F)F)cc(C(F)(F)F)c1)c1cc(Cl)ccc1O | 0.0029% | -0.617% | 5.26% | 6.62% | 14.1% | 5.57% | 2.38% | inactive |  |  | 
2 | Nc1nc(-c2nn(Cc3ccccc3F)c3ncccc23)nc(N)c1N1CCOCC1 |  |  | 28.3% |  |  |  | 101% | inactive | -6.3% (inactive) |  | 
3 | CC(C)CC(=O)Nc1n[nH]c2c1CN(C(=O)C1CCN(C)CC1)C2(C)C | 13.7% |  |  | 19.3% | 34.2% | 5.85% | 2.15% | inactive |  | 18.7 µM (active) | 
4 | CCCNC(=O)Nc1ccc(Oc2ncnc3cc(OC)c(OC)cc23)cc1Cl |  |  |  |  |  |  |  | inactive |  |  | 
5 | O=c1[nH]c(=O)n(C2CCCO2)cc1F (configuration not stated) |  |  | 404% [at 57.5 µM] | 99.7% [at 57.5 µM] | 110% [at 57.5 µM] | 412% [at 57.5 µM] | 116% [at 92.2 µM] |  |  |  | 
6 | O=C(O)CO.[NH2-].[NH2-].[Pt+2] |  |  |  | 95.3% | 83.9% | 94.7% | 100% | inactive | -5.78% (inactive) |  | 
7 | Cn1c(CNc2ccc(C(=N)N)cc2)nc2cc(C(=O)N(CCC(=O)O)c3ccccn3)ccc21 |  |  | 98.6% [at 9.64 µM] | 91.9% [at 9.64 µM] | 86.3% [at 9.64 µM] | 87.7% [at 9.64 µM] | 105% [at 23.2 µM] |  |  |  | 
8 | COc1cc(C)c(Sc2cnc(NC(=O)c3ccc(CNC(C)C(C)C)cc3)s2)cc1C(=O)N1CCN(C(C)=O)CC1 (configuration not stated) |  |  |  | 16% | 18.9% | 4.37% | 6.82% | inactive |  |  | 
9 | O=C(NC1CCNCC1)c1[nH]ncc1NC(=O)c1c(Cl)cccc1Cl | 9.64% and 5.01% | 9.9% and 2.81% | 10.8% |  | 22% | 8.44% | 2.11% | inactive |  | 1.32 µM (active) and 2.64 µM (active) | 5.64% and 1.64%
10 | CCOc1ccccc1OCCNC(C)Cc1ccc(OC)c(S(N)(=O)=O)c1 (configuration not stated) |  |  | 65.8% | 84.6% | 54.9% | 90.8% | 97.4% | inactive |  |  | 
11 | CS(=O)(=O)c1ccc(-c2cnc(N)c(C(=O)Nc3ccccc3)n2)cc1 |  |  | 7.85% | 9.88% | 7.67% | 2.44% | 41.5% | inactive |  |  | 
12 | CNC(=O)c1ccc(-c2cnc3ncc(Cc4ccc5ncccc5c4)n3n2)cc1F |  |  | 19.3% | 41.8% | 37.1% | 10.4% | 92.3% | inactive |  |  | 
13 | CC1=C(CO)C(=O)O[C@@H]([C@@H](C)[C@H]2CC[C@H]3[C@@H]4C[C@H]5O[C@]56[C@@H](O)C=CC(=O)[C@]6(C)[C@@H]4CC[C@]23C)C1 | -0.497% | -0.146% | 6.08% | 7.1% | 7.54% | 3.14% | 1.9% | 9.35 µM (active) |  | 0.372 µM (active) | 
14 | CC(=O)OCCN1C(=O)c2c(C)nc3ccc(S(=O)(=O)N4CCOCC4)cc3c2C1=O | 97.6% | 103% | 365% | 102% | 86.6% | 666% |  | inactive | 15.6% (inactive) |  | 96.2%
15 | CCN1CCN(Cc2ccc(-c3cc4c(N[C@H](C)c5ccccc5)ncnc4[nH]3)cc2)CC1 | 1.84% | 0.0196% | 5.16% |  | 7.53% | 8.9% | 6.05% | inactive |  | 23.5 µM (active) | 
16 | CC=CC1=C(C(=O)O)N2C(=O)[C@H](NC(=O)[C@H](N)c3ccc(O)cc3)[C@@H]2SC1 |  |  | 99.8% | 99.9% | 99.4% | 88% | 89.2% |  |  |  | 
17 | Cc1[nH]c2ccccc2c1CCNCc1ccc(C=CC(=O)NO)cc1 | -0.223% | -0.887% | 4.38% | 7.14% | 6.72% | 2.36% | 7.62% | inactive |  | 1.18 µM (active) | 
18 | CNC(=O)c1ccc(N2C(=S)N(c3cnc(C#N)c(C(F)(F)F)c3)C(=O)C23CCC3)cc1F |  |  | 41% | 79.8% | 39% | 41.2% |  | inactive |  |  | 
19 | N#CCNC(=O)c1ccc(-c2ccnc(Nc3ccc(N4CCOCC4)cc3)n2)cc1 | 14% | 10.2% |  | 12.8% | 13.1% | 4.94% | 32.6% | inactive |  |  | 5.35%
20 | CN(C)CC=CC(=O)Nc1cc2c(Nc3ccc(F)c(Cl)c3)ncnc2cc1O[C@H]1CCOC1 | 0.518% | 0.188% | 6.72% | 7.96% | 9.26% | 8.85% | 5.7% |  |  | 0.935 µM (active) | -0.281%
21 | Cc1[nH]nc2ccc(-c3cncc(OC[C@@H](N)Cc4ccccc4)c3)cc12 | 14.2% | 17.9% | 19.3% | 38% | 20.4% | 8.27% | 3.31% | inactive |  |  | 30.1%
22 | CCN(CC)CCCCNc1ncc2cc(-c3cc(OC)cc(OC)c3)c(NC(=O)NC(C)(C)C)nc2n1 | 1.21% | 0.178% | 5.7% | 9.87% | 8% | 5.53% | 1.79% |  |  |  | 
23 | C=CC(=O)Nc1cc2c(Nc3ccc(F)c(Cl)c3)ncnc2cc1OCCCN1CCOCC1 | 10.5% | 1.71% | 31.1% |  | 29.7% | 3.29% | 11.2% | inactive |  |  | 
24 | Cc1cc(Nc2cc(N3CCN(C)CC3)nc(C=Cc3ccccc3)n2)n[nH]1 | 3.11% | 0.814% | 5.15% [at 57.5 µM] | 6.9% [at 57.5 µM] | 8.07% [at 57.5 µM] | 2.5% [at 57.5 µM] | 3.23% [at 92.2 µM] | inactive |  | 8.33 µM (active) | 
25 | CC(C)c1cc(-c2n[nH]c(=O)n2-c2ccc3c(ccn3C)c2)c(O)cc1O |  |  | 5.55% | 8.22% | 8.97% | 1.94% | 10.7% |  |  |  | 
26 | CN1CCN(c2ccc3nc(-c4c(N)c5c(F)cccc5[nH]c4=O)[nH]c3c2)CC1 | -0.739% | -3.26% | 3.66% | 6.04% | 7.17% | 2.91% | 3.34% | inactive |  |  | -2.13%
27 | CCc1c2c(nc3ccc(O)cc13)-c1cc3c(c(=O)n1C2)COC(=O)[C@]3(O)CC |  |  | 13.6% | 12.1% | 19.1% | 11.3% | 5.47% | inactive |  |  | 
